Calls of active or inactive are those of the source.

Test [1] is described as follows: binders of probe aFSTL3 on microarray, primary screen, stem cell growth factor project, biochemical, small-molecule microarray, fluorescence 635/667 (AID 1064).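 Note: measures binding of the biotinylated anti-FSTL3 antibody to printed compounds.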 The following applies: higher = more signal.
Test [2] is described as follows: binders from COS7 lysate, DM2A8 probe, primary screen, torsin A project, cell lysate, small-molecule microarray, fluorescence 635/667 (AID 1065). As to conditions: higher = more signal, COS7 lysate expressing mutant human TOR1A.
A short description of test [3]: binders of probe aFGF2 on microarray, primary screen, stem cell growth factor project, biochemical, small-molecule microarray, fluorescence 635/667 (AID 1067).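 Note: measures binding of biotinylated aFGF2 protein to printed compounds on slides; z-score merges feature fluorescence and signal-to-noise across triplicate slides.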 As to conditions: higher = more signal.
Test [4] in a line: binders of probe aFGF10 on microarray, primary screen, stem cell growth factor project, biochemical, small-molecule microarray, fluorescence 635/667 (AID 1071).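 Note: score merges 667 nm spot intensity and signal to noise from triplicate slides.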 The following applies: higher = more signal.
The target of test [5] is Neurogenic locus notch homolog protein 2 (Homo sapiens) (UniProt Q04721). As to the kind of experiment: Notch2 binders on small-molecule microarrays, primary screen, biochemical, small-molecule microarray, 635 nm fluorescence, stem cell growth factors (AID 1073). As to conditions: Notch2 binding, higher = more signal.
Test [6] deals with Pro-neuregulin-1, membrane-bound isoform (Homo sapiens) (UniProt Q02297). As to the kind of experiment: NRG1 binders on small-molecule microarrays, primary screen, psychiatric disease protein project, biochemical, small-molecule microarray, fluorescence 635/667 (AID 1075).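 Note: score combines 667 nm spot fluorescence with signal to noise.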 The following applies: NRG1 binding, 635 nm fluorescence, higher = more signal.
In test [7] the test system is Neuregulin-1 EGF-like domain. As to the kind of experiment: binders of neuregulin-1 EGF-like domain, primary screen, biochemical, small-molecule microarray, 635 nm fluorescence (AID 1081).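 Note: binding of the protein to compounds printed on small-molecule microarray slides.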 The following applies: small-molecule microarray binding, higher = more signal.
Test [8] is described as follows: FRG1 promoter luciferase signal modulators, primary screen, FRG1 inhibition for FSHD, cell-based, C2C12 myotubes, firefly/Renilla luciferase, luminescence (AID 1084). As to conditions: higher = more signal, called active from +8 up or from −8 down.
The nature of test [9]: binders of probe aFST on microarray, primary screen, stem cell growth factor project, biochemical, small-molecule microarray, fluorescence 635/667 (AID 1086).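 Note: score merges 667 nm fluorescence with signal-to-noise of each printed compound spot.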 The following applies: higher = more signal.
Test [10] is described as follows: binders of probe aHhip on microarray, primary screen, stem cell growth factor project, biochemical, small-molecule microarray, fluorescence 635/667 (AID 1087).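 Note: score merges spot fluorescence at 667nm with spot signal to noise ratio.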 The following applies: higher = more signal.
The subject of test [11] is PRMT1 (protein arginine N-methyltransferase 1). As to the kind of experiment: PRMT1 binders on small-molecule microarrays, primary screen, biochemical, small-molecule microarray, 635 nm fluorescence (AID 1088).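 Note: binding of Prmt1 protein to compounds spotted on small-molecule microarray slides.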 The following applies: small-molecule microarray binding, higher = more signal.
The nature of test [12]: yeast growth modulation, basal conditions, primary screen, YJM789 clinical isolate, OD600, 24 h (AID 1089).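 Note: growth of clinical yeast isolate S. cerevisiae YJM 789 seeded 1000 cells per well; test concentration not given here.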 As to conditions: S. cerevisiae YJM789 growth, higher = more signal, called active from +8 up or from −8 down.
Test [13] can be described thus: fission yeast growth modulation, primary screen, strain 972, OD600, 24 h, no modulator (AID 1090).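 Note: basal condition with compound alone and no growth modifier present; test concentration not given here.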 As to conditions: S. pombe 972 growth, higher = more signal, called active from +8 up or from −8 down.
Test [14] in a line: S. cerevisiae growth modulation with rapamycin, primary screen, strain BY4716, OD600, 96 h (AID 1091). Note: test concentration not given here. The following applies: higher = more signal, called active from +8 up or from −8 down.
The target of test [15] is Torsin-1A-interacting protein 2 (Homo sapiens) (UniProt Q8NFQ8). The test is described as follows: LULL1 binders on small-molecule microarray, primary screen, cell lysate, human LULL1 lysate, 635/667 nm fluorescence (AID 1092).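 Note: score merges per-feature 667 nm fluorescence with signal-to-noise.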 The following applies: hLULL1 lysate binding, 635 nm fluorescence, higher = more signal.
Test [16] is described as follows: E. coli growth modulation, two-sided OD650, primary screen, E. coli filamentation project, strain DRC41, 24 h (AID 1093).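 Note: MC1000 strain lacking acrAB efflux and sulA so SOS filamentation is blocked; test concentration not given here.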 As to conditions: OD650, 24 h, higher = more signal, called active from +8 up or from −8 down.
A short description of test [17]: small-molecule microarray binders of probe aLefty2, primary screen, biochemical, biotinylated probe, 635/667 nm fluorescence (AID 1094).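 Note: score merges spot fluorescence near 667 nm with spot signal-to-noise ratio.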 The following applies: higher = more signal.
The subject of test [18] is Noggin (protein binding on small-molecule microarray). As to the kind of experiment: Noggin binders on small-molecule microarray, primary screen, biochemical, 635/667 nm fluorescence (AID 1095).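 Note: score merges 667 nm feature fluorescence with signal to noise over triplicate slides.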 The following applies: 635 nm fluorescence, higher = more signal.
Test [19] deals with Neurogenic locus notch homolog protein 3 (Homo sapiens) (UniProt Q9UM47). The test is described as follows: NOTCH3 binders on small-molecule microarray, primary screen, biochemical, 635/667 nm fluorescence (AID 1096). As to conditions: NOTCH3 binding, 635 nm fluorescence, higher = more signal.
Test [20] is described as follows: small-molecule microarray binders of probe aEGFR, primary screen, biochemical, biotinylated probe, 635/667 nm fluorescence (AID 1097).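 Note: probe is a biotinylated anti-EGFR antibody binding compounds printed on slides; score combines fluorescence near 667 nm and signal to noise of each spot.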 The following applies: higher = more signal.

Pro-neuregulin-1, membrane-bound isoform (Homo sapiens), sequence (Q02297 whole entry, looked up, the tested form may be a part, canonical isoform): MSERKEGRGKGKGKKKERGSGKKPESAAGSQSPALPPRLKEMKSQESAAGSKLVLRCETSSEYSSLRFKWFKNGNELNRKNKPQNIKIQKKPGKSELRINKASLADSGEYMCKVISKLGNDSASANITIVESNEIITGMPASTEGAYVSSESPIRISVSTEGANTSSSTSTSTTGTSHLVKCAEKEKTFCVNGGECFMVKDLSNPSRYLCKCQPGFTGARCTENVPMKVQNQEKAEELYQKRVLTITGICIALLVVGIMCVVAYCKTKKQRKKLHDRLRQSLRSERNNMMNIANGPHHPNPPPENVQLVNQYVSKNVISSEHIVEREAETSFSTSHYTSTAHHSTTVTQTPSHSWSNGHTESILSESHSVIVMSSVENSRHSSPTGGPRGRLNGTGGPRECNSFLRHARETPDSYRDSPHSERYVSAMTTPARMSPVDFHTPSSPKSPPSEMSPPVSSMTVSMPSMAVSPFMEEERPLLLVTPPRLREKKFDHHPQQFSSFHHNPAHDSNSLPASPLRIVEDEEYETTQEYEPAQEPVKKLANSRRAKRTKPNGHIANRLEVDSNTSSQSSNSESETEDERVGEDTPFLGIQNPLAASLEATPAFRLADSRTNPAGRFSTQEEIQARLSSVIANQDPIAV
Neurogenic locus notch homolog protein 2 (Homo sapiens), sequence (Q04721 whole entry, looked up, canonical isoform): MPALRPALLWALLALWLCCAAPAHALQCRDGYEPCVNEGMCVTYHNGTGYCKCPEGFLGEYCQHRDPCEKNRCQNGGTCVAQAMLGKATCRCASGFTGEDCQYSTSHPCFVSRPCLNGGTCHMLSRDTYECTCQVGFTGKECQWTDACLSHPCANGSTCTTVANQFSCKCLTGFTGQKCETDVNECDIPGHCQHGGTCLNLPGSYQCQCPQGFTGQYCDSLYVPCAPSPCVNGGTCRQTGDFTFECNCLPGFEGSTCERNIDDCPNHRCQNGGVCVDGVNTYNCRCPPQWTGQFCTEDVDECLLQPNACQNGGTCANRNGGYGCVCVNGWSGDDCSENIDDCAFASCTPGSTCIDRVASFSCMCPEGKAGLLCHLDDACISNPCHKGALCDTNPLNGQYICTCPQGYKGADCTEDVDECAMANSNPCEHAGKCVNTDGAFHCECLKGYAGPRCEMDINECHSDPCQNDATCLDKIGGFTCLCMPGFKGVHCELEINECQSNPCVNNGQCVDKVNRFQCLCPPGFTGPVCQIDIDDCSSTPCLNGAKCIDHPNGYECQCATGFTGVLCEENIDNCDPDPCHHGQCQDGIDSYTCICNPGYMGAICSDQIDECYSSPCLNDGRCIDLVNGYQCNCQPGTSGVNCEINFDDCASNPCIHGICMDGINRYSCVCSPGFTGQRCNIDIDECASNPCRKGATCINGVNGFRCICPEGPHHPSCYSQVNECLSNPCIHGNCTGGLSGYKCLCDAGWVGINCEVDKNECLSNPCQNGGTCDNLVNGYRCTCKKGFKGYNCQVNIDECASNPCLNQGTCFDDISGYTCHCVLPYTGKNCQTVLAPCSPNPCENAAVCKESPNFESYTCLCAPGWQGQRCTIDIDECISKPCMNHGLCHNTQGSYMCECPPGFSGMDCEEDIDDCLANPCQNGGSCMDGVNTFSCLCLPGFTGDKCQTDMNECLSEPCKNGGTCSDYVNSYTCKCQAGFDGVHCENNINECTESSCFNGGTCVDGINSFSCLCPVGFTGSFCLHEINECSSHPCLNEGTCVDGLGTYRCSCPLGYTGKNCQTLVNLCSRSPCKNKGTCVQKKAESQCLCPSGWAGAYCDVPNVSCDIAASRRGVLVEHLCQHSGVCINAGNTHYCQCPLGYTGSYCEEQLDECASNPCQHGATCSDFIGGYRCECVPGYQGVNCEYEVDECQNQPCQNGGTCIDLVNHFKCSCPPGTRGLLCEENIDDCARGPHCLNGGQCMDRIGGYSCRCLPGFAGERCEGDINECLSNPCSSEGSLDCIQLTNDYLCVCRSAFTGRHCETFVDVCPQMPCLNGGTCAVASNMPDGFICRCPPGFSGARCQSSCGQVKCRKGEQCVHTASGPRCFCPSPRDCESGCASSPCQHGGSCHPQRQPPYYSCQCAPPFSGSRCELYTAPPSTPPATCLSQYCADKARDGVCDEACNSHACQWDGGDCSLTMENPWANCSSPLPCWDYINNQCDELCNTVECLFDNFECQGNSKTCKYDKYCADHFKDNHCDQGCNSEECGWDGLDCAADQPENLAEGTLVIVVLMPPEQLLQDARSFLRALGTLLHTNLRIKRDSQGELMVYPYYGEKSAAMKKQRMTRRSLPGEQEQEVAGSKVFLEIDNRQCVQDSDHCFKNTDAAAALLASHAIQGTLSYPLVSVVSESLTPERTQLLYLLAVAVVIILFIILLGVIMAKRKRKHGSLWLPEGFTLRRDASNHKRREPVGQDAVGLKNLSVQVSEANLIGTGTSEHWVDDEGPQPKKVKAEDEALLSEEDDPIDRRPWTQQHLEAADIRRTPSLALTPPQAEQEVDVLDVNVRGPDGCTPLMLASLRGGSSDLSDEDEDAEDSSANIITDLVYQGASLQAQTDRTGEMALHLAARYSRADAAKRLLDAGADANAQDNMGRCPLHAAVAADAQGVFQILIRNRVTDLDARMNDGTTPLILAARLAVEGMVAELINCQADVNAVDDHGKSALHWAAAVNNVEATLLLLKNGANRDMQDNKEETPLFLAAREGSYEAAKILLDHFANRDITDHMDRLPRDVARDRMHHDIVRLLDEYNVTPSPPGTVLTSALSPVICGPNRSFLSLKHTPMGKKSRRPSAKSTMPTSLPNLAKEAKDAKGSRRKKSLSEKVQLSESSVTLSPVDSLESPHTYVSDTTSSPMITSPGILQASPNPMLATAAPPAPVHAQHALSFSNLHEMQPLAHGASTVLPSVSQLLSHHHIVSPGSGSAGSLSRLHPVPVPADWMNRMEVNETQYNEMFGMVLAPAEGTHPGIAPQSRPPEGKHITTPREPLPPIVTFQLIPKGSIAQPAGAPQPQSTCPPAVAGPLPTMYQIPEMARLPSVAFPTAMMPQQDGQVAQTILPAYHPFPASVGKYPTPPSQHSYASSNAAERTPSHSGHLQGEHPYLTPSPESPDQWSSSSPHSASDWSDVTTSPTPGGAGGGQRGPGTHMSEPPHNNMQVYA
Torsin-1A-interacting protein 2 (Homo sapiens), sequence (Q8NFQ8 whole entry, looked up): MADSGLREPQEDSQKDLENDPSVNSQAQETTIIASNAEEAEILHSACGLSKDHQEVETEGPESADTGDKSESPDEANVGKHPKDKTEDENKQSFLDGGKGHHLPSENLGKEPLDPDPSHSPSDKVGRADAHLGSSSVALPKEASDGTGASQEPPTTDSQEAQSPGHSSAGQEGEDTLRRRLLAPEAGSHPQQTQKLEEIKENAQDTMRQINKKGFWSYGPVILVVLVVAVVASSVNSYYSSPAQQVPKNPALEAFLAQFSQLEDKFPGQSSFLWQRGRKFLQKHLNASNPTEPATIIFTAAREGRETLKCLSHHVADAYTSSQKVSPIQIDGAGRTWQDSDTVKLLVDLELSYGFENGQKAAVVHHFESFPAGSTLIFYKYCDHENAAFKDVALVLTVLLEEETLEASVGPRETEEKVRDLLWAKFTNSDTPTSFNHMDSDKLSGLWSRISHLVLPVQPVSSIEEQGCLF

With `C=C(COC)/C(=C/C[C@@H](OC(C)=O)c1ccc(OCCO)cc1)c1cnc2ccccc2c1`, the composite z-score was -0.123 in test [1]; 0.093 in [2]; 0.0059 in test [3]; 0.647 in test [4]; 0.912 in test [5]; 0.521 in [6]. For the same compound, the composite z-score in test [7] is 0.957; in test [9] it was 0.253; in test [10], 0.0413; in test [11], 1.19; in [15] it was 0.014; in [17] it was -0.0998. The composite z-score in test [18] is 1.89; in test [19], 1.08; in [20], -0.067. In addition, the z-score in [8] was -0.265 (inactive); in test [12] it was -0.938 (inactive); in test [13], -1.5 (inactive); in test [14] it was -1.05 (inactive); in [16], 2.33 (inactive).
With `COC(=O)[C@@]1(Cc2ccc(OC)cc2)[C@H]2c3cc(C(=O)N(C)C)n(CCc4ccccn4)c3C[C@H]2CN1C(=O)c1ccccc1`, the composite z-score in test [1] was 1.63; in test [2], -0.0525; in [3], 0.638; in test [4], 0.402; in [5], 1.61; in test [6], 0.428. The composite z-score in test [7] was 1.05; in [9], 1.38; in [10], 0.47; in [11], -0.663; in test [15] it was 2.5; in [17] it was 1.09. Further, the composite z-score was -0.307 in [18], 0.0532 in test [19] and 0.865 in test [20]. Moreover, the z-score in test [8] is 0.845 (inactive); in test [12], 0.735 (inactive); in test [13], 1.55 (inactive); in test [14] it was 2.81 (inactive); in test [16], -0.901 (inactive).
Consider `C=C(C(=O)CC[C@@H](OC(=O)c1cccnc1)c1ccccc1OCCO)C(C)C`, for which the composite z-score in test [1] is -0.44; in [2], 0.447; in test [3] it was -0.119; in [4], 0.0736; in test [5], 0.151; in [6] it was 0.21. Also, the composite z-score in test [7] is 0.624; in [9] it was 0.0397; in [10], 0.0156; in test [11], 1.44; in test [15] it was -0.263; in [17], -0.0666. Further, the composite z-score in [18] was 0.535; in test [19], 0.272; in test [20] it was -0.0703. Besides, the z-score was -0.151 (inactive) in [8]; -0.73 (inactive) in test [12]; -0.177 (inactive) in test [13]; 0.404 (inactive) in [14]; 0.144 (inactive) in test [16].
Regarding `CCCCCN1CC=CC23O[C@@H]4C=CCCOC(=O)C4[C@H]2C(=O)N(CCCCCO)[C@@H]3C1=O` (stereo not given in full), the composite z-score is 0.262 in test [1]; 1.2 in [2]; -0.195 in [3]; -0.168 in test [4]; -0.814 in [5]; 0.927 in test [6]. Besides, the composite z-score in [7] is 1.55; in [9] it was -0.432; in test [10], -0.45; in test [11], -0.192; in test [15], 2.3; in [17], -0.0288. Moreover, the composite z-score in test [18] is -0.589; in [19], -0.147; in [20] it was -0.203. For the same compound, the z-score was -0.666 (inactive) in test [8]; -0.286 (inactive) in [12]; -0.772 (inactive) in test [13]; -0.255 (inactive) in test [14]; 0.764 (inactive) in test [16].
With `COCCOC(=O)N1C(=O)[C@@]2(c3cc(C#CCNC(N)=O)ccc31)[C@H](C(=O)Nc1nc3ccccc3s1)[C@H]1C(=O)O[C@H](c3ccccc3)[C@H](c3ccccc3)N1[C@@H]2c1ccc(OCCO)cc1`, the composite z-score in test [1] was 1.02; in test [2], 0.103; in test [3], 0.0346; in [4] it was 1.05; in [5], 0.486; in [6], 0.357. The composite z-score in test [7] was 0.331; in [9], 0.84; in [10], -0.226; in test [11] it was 1.55; in test [15], 1.61; in [17], 0.711. Moreover, the composite z-score was 0.88 in test [18], 1.06 in test [19] and -0.0354 in [20]. In addition, the z-score in [8] was 6.33 (inactive); in test [12] it was 1.18 (inactive); in test [13], 0.409 (inactive); in test [14], 2.79 (inactive); in [16], -0.333 (inactive).
With `COCCOC(=O)N1C(=O)[C@@]2(c3ccccc31)[C@H](c1ccc(O)cc1)N1[C@H](c3ccccc3)[C@H](c3ccccc3)OC(=O)[C@H]1[C@@H]2C(=O)Nc1nc2ccccc2s1`, the composite z-score in test [1] is 0.161; in [2], 0.912; in [3] it was -0.0441; in [4] it was 0.175; in test [5], 1.16; in test [6], 1.38. Further, the composite z-score in [7] was 1.11; in test [9], 0.5; in test [10], 0.0139; in [11], 1.31; in [15], 1.94; in test [17], 0.201. Besides, the composite z-score in [18] came out at 0.734; in test [19], 1.09; in test [20] it was 0.0432. The z-score in test [8] is -0.929 (inactive); in [12], 1.35 (inactive); in [13] it was 0.396 (inactive); in test [14] it was 1.75 (inactive); in test [16] it was 1.31 (inactive).

For the origin of these results see PubChem BioAssay.
